We go through 100 compounds from ChEMBL document CHEMBL3988442, “University of Dundee, Small-Polar-MMV Screening Library” (2021).

The structures appear in SMILES notation. In all, about 48,000 compounds went through this assay and about 13,000 (27%) showed an effect of 50% or more. The list shows a part of the results.

The test system of this assay is Wolbachia pipientis. Nature of the assay: Anti-Wolbachia Cell-Based Screen. The assay is classed as functional. On the set-up: scale not given: in the data most compounds retested in dose-response had high values. As to conditions: 5 µM.
As to `CN(C)C(=O)CO[C@H]1CN(Cc2ccsc2)[C@@H]2COC[C@H]12.O=C(O)C(F)(F)F`, the “Percent Effect” value was 92.71%.

`N#CCCN(Cc1cccnc1)C(=O)c1ccc(OCC2CC2)cc1`: the “Percent Effect” value is listed as -3.781%.

`O=C(NCc1nnc2n1C(C(=O)NC1CC1)CC2)c1ccc(Cl)cc1Cl` (stereo not given): the “Percent Effect” value is given as 110.4%. With `COc1ccccc1OCC(=O)NCC(O)(c1ccccc1)C1CC1` (stereo not given), the “Percent Effect” value is -11.16%. Turning to `Cc1oc(C)c(C(=O)NCc2cccc(NC(=O)CN(C)C)c2)c1C`, the “Percent Effect” value is recorded as 14.93%. Turning to `COC(=O)CCC(=O)N1CCC2(CN(Cc3ccccc3F)C2)C1`, the “Percent Effect” value worked out at 106.8%. For `CCOC(=O)NC(=O)CSC(C)c1ccccc1F` (stereo not given), the “Percent Effect” value is 4.048%.

As to `CN(C)C(=O)[C@H]1C[C@H]2OCC[C@H]2N(CCOc2ccc(Cl)cc2)C1.O=C(O)C(F)(F)F`, the “Percent Effect” value is given as -1.97%. Under `CCc1nnc2n1CCN(C(=O)c1cnc(-c3cccs3)s1)C2` stands -0.7102%. With `CCn1ncc2c1C(COC)CN(Cc1ccsc1)C2` (stereo not given), the “Percent Effect” value is -10.45%. With `Cc1cc(C)n(C2CCCN(C(=O)c3cccc4c3OCO4)C2)n1` (stereo not given), the “Percent Effect” value was found to be 86.78%. Under `CCCc1nnc(C(=O)N(C)Cc2cnc3ccccn23)o1` stands -16.11%; under `COc1c(CNC2CCN(C(=O)C(C)C)CC2)c(C(C)C)nn1C`, 121.5%; under `O=C(O)c1cccc(CC2CCN(c3ncc(F)cn3)CC2)c1`, 5.737%. In the case of `CNc1ccnc(NCCSc2nccn2C)n1`, the “Percent Effect” value is reported as 3.348%. `O=C(NC1CCCC1)O[C@H]1COCCN(c2nc3ccccc3s2)C1`: the “Percent Effect” value is on record as 3.317%.

In the case of `CCC(CC)(CC)NC(=O)Nc1nnc(-c2ccccn2)s1`, the “Percent Effect” value worked out at -4.465%.

On to `CC(=O)c1cccc(CN2CC(Oc3ccccc3C)C2)c1`, for which the “Percent Effect” value was 6.758%. In the case of `CCc1noc(CNc2ccc(C(=O)N3CCCC(C)C3)cc2C)n1` (stereo not given), the “Percent Effect” value is recorded as -0.296%. In the case of `CCOc1ccc(-c2ccnc(COc3ccccc3)n2)cc1C(=O)O`, the “Percent Effect” value was -3.347%.

With `O=C(c1cc(C2CC2)no1)N1C[C@H]2CC[C@@H]1CN(Cc1ccccn1)C2`, the “Percent Effect” value was found to be -3.322%. Under `CN(C)c1ncnc2c1CCN(S(=O)(=O)c1cccc(Cl)c1Cl)C2` stands -2.011%. Regarding `N#Cc1cccnc1Nc1ccc(N2CCC(C(N)=O)CC2)cc1`, the “Percent Effect” value is reported as -22.12%.

On to `c1csc(SCC2CN=C(N3CCOCC3)S2)c1` (stereo not given), for which the “Percent Effect” value is reported as -10.18%. As for `CCNc1ncc(C(=O)Nc2nnc(N3CCCCC3)[nH]2)s1`, the “Percent Effect” value is 22.13%. For `O=C1NCc2ccccc2CC12CCN(Cc1ccccc1Cl)CC2`, the “Percent Effect” value is reported as 119.1%. To `CCc1cnc(N2CCCC(CCC(N)=O)C2)nc1` (stereo not given) belongs 109.3%.

Regarding `CCn1nc(C)c(NC(=O)c2cc(NC(=O)C3CC3)n(C)n2)c1C`, the “Percent Effect” value was -7.543%. `Cc1nc(CN(C)C2CCN(CCC(=O)N3CCOCC3)C2)no1` (stereo not given): the “Percent Effect” value is 118.2%. To `Cc1cc(C(F)F)nn1C(C)C(=O)NCc1nccn1C` (stereo not given) belongs 129.1%.

In the case of `CCC(C)(NCC(=O)OC)c1nccs1` (stereo not given), the “Percent Effect” value was -7.626%. For `CCC(C)NS(=O)(=O)Cc1cccc(NC(=O)c2cc[nH]c2C)c1` (stereo not given), the “Percent Effect” value is 3.733%. As to `CCN1CCOC(CNCc2ccc(C)s2)C1` (stereo not given), the “Percent Effect” value was 96.42%. Consider `c1cnnc(N2CCCC2CNc2ncnc3ccccc23)c1` (stereo not given), for which the “Percent Effect” value amounted to 0.08494%.

For the compound `CCC[C@H]1CN(C(=O)c2ccc3[nH]c(CO)nc3c2)C[C@@H]1N`, the “Percent Effect” value came to 98.53%. To `CCC(C)c1csc(NC(=O)Cc2csc(-c3nnc[nH]3)n2)n1` (stereo not given) belongs -13.2%; to `CN(CCCN1CCOCC1)[C@@H]1c2ccccc2C2(CCNCC2)[C@H]1O`, 1.971%; to `CC(C)(C)C(=O)N1CCN(Cn2nccc2-c2cccnc2)CC1`, -27.57%. Regarding `CC(C)(C)N1CCN(C(=O)Nc2cc(C(F)(F)F)c[nH]c2=O)CC1`, the “Percent Effect” value was 82.7%. As for `COc1ccnc(N2CCN(C(=O)c3cc(C4CC4)[nH]n3)CC2)n1`, the “Percent Effect” value is -20.97%. Take `CN(C)C(=O)CCCNc1ncc2c(n1)CCN2c1ccccc1`: the “Percent Effect” value is -14.16%. For `Cl.Cn1nc(C2CCCN(Cc3cc(F)ccc3F)C2)c2nccnc21` (stereo not given), the “Percent Effect” value was determined as 109%. To `O=C(c1nc2sccn2c1-c1ncc[nH]1)N1CCCCC1` belongs 87.63%; to `Cc1ccc(C)c(OCC(O)CN(C)CC(=O)Nc2cc(C)on2)c1` (stereo not given), 16.51%. As for `Cc1ccc(C(=O)N[C@H]2CN(CCO)C[C@@H]2C2CC2)cc1Cl`, the “Percent Effect” value was 4.454%. Take `CC(O)CC(C)(C)CNC(=O)Nc1cnn(-c2ccccc2F)c1` (stereo not given): the “Percent Effect” value is on record as -9.575%. To `O=C(c1cn[nH]c1)N1CCC2(CCCN(Cc3ccc(F)c(F)c3)C2)C1` (stereo not given) belongs -7.691%; to `COCCNC(=O)N1CCN(C(C)C(=O)NC2CCCC2)CC1` (stereo not given), -10.58%; to `Cc1nnc(C(C)N2CCN(Cc3ccc(C(F)(F)F)cc3)CC2)o1` (stereo not given), 124.3%. For `COc1ccc(C(=O)N2CCOCC(CO)C2)cc1N1CCOCC1` (stereo not given), the “Percent Effect” value is 2.678%. Take `Cc1csc(C2CCCCN2C(=O)CN(C)Cc2ccccc2)n1` (stereo not given): the “Percent Effect” value is -0.5019%. Take `CN(C)C(C(=O)NCC1(O)CCCCC1)c1cccc(F)c1` (stereo not given): the “Percent Effect” value was 11.81%. `CCCc1nc(CN(C)CC2CCN(CCO)CC2)no1`: the “Percent Effect” value came to -5.007%. Turning to `CNC[C@H]1CC[C@H](c2cc(CN(C)S(=O)(=O)N(C)C)n(C)n2)CC1.Cl`, the “Percent Effect” value was 79.31%. `CSC(C)C(=O)N1CCCN(c2ncccc2C#N)CC1` (stereo not given): the “Percent Effect” value came to 94.48%. To `CC(C)(NC(=O)Cc1ccccc1F)C(=O)O` belongs 90.43%; to `CCS(=O)(=O)N1CCC(c2nc3ccc(-c4ccccc4)cn3n2)CC1`, -9.682%; to `CCC(CNC(=O)c1cc(CC(C)C)nn1C)N(C)CC` (stereo not given), -16.5%. As for `CC(C)N1CCCC2(CCN(c3nccc(C(F)(F)F)n3)C2)C1=O` (stereo not given), the “Percent Effect” value is listed as -9.493%. With `CN1CCCC1c1ccnc(-c2ccccc2)n1` (stereo not given), the “Percent Effect” value came to 129.7%. To `CN1CCN(c2ncnc3c2CCN(S(=O)(=O)C2CC2)CC3)CC1.O=C(O)C(F)(F)F` belongs 114.5%; to `O=C(CN1CCCCC1Cn1cccn1)NC1CCN(C2CC2)CC1` (stereo not given), -1.641%. As for `O=C(O)C(F)(F)F.O=S(=O)(c1cccs1)N1CCCn2cnc(CO)c2C1`, the “Percent Effect” value is recorded as -6.746%. To `COc1ccccc1C(=O)Nc1cc(CC(C)C)nn1C` belongs 100.2%; to `CNCC(=O)Nc1cccc(-c2cnc(NCCO)nc2)c1`, 140.4%. Regarding `Cc1ncsc1CCN(C)C(=O)C(c1cccnc1)N1CCOCC1` (stereo not given), the “Percent Effect” value was 2.321%. As to `O=C(CCn1cc(Cl)cn1)N1CCN(CCOc2ccccc2)CC1`, the “Percent Effect” value was -6.646%. As for `CC(=O)Nc1sccc1C(=O)C(C)(C)C`, the “Percent Effect” value was 20.74%.

In the case of `CSc1ccccc1C(=O)NCc1cc2n(n1)CCCN(CC(C)C)C2`, the “Percent Effect” value came out at -7.136%. As for `Cc1sc2nc(C(F)(F)F)nc(N3CCCN(C)CC3)c2c1C`, the “Percent Effect” value is 3.641%. Take `CC(C)NC(=O)N1CCC(c2nccn2C(C)C)CC1`: the “Percent Effect” value is reported as 0.5032%.

In the case of `O=S(=O)(C1CC1)N1CCc2c(CN3CCOCC3)cncc2C1`, the “Percent Effect” value was 82.99%.

In the case of `Cn1cccc1C(=O)NCc1cn2c(n1)CN(Cc1ccccn1)CC2.O=C(O)C(F)(F)F.O=C(O)C(F)(F)F`, the “Percent Effect” value is -5.455%. `O=C(O)C(F)(F)F.O=C1[C@H]2CN(c3ncccn3)C[C@H]2CN1Cc1ccncc1`: the “Percent Effect” value is recorded as 3.817%.

For the compound `CS(=O)(=O)c1nnc(NC(=O)CCc2cccs2)[nH]1`, the “Percent Effect” value was determined as 5.426%.

Consider `Cc1cccnc1CC(C)N(C)C(=O)c1cccs1` (stereo not given), for which the “Percent Effect” value was -6.366%.

As for `COc1cc(F)c(S(=O)(=O)N2c3ncccc3NC(=O)C2C)cc1OC` (stereo not given), the “Percent Effect” value was -16.51%.

In the case of `CC1Cc2ccccc2N1Cc1occc1C(=O)NCC(=O)N(C)C` (stereo not given), the “Percent Effect” value is on record as -8.438%. Consider `Cc1ccc(OCCCNC(=O)Cc2nc3ncccn3n2)cc1`, for which the “Percent Effect” value is -3.394%. In the case of `N#CCCN(Cc1cccnc1)C(=O)Cc1ccc(-n2cnnn2)cc1`, the “Percent Effect” value was -0.659%. On to `Cc1ccc(-c2noc(C(O)CC(C)C)n2)nn1` (stereo not given), for which the “Percent Effect” value came out at -5.785%.

For the compound `CC/C=C(/C)C(=O)NCc1ccc(OC)nc1`, the “Percent Effect” value is recorded as -1.205%. `COc1cc(C)cc(C(C(=O)O)N(C)CCN2CCCC2)c1OC` (stereo not given): the “Percent Effect” value is -1.945%.

In the case of `CCOC(=O)N1CCN(C(=O)C2Cc3ccccc3CN2C)CC1` (stereo not given), the “Percent Effect” value is 6.849%. In the case of `N#Cc1c(N2CCCN(C3CCOCC3)CC2)nc2ccccn12`, the “Percent Effect” value is -1.844%.

As to `CN(C)Cc1nnc(C(=O)N(C)Cc2ccc(C(F)(F)F)cc2)o1`, the “Percent Effect” value is given as -9.605%. With `COCC1CC2(CCN(Cc3nccn3C)CC2)CN1c1ncccn1.O=C(O)C(F)(F)F` (stereo not given), the “Percent Effect” value is reported as -8.738%. In the case of `CC(C)(C)NC(=O)Cn1c(=O)n(Cc2ccco2)c2ncccc21`, the “Percent Effect” value is 95.67%. Consider `CC(C)(C)n1nnnc1CN(CCc1ccccc1)Cc1ccccc1`, for which the “Percent Effect” value stood at 189.2%. To `CCC1c2ccsc2CCN1C(=O)NCc1ccccn1` (stereo not given) belongs 11.42%; to `COCC1CCN(Cc2cc(O)c3c(C)ccc(C)c3n2)CC1`, 5.678%.

For `CN(CC(=O)N1CCC(Cc2cccc(C(N)=O)c2)C1)C1CCCC1` (stereo not given), the “Percent Effect” value was -18.46%.

With `Cc1cccc(NC(=O)c2sc(C)nc2C)n1`, the “Percent Effect” value was 165.1%. Regarding `CC(C)c1nc(C2CCCN(C(=O)c3ccc4nncn4c3)C2)no1` (stereo not given), the “Percent Effect” value is listed as 123.4%. Regarding `Cc1nc(C)n(CC2CN(CC(=O)Nc3nccs3)CCO2)n1` (stereo not given), the “Percent Effect” value is given as 1.962%. To `CC(C)N1c2sc(-c3ccsc3)nc2CC1C(=O)NC1CCCC1` (stereo not given) belongs 65.31%. In the case of `CCc1ncnc2c1CCN(Cc1nccs1)CC2.O=C(O)C(F)(F)F`, the “Percent Effect” value was 16.77%. To `O=C(Nc1ccccc1)N1CCn2c(nnc2C2CCCN2)C1` (stereo not given) belongs 106.2%; to `CC1CCN(c2ccnc3ccc(Br)cc23)CC1`, -3.339%. Regarding `CC(=O)N(CCc1nc(-c2cc(C(N)=O)co2)cs1)C(C)C`, the “Percent Effect” value is given as -2.269%.
